The values below come from PubChem BioAssay (NCI).

About 83,000 compounds went through this panel and 20% of them were active in at least one assay; those are over-represented in the sample as a whole.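 In brief: 96-well plates, 48 h treatment, single concentration, percent growth endpoint.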 Values without a mark were called inactive. Active and inactive are the calls of the source. The calls were made as follows: active = growth percent below 10; inactive = the rest.

What all share (assay): NCI-60 one-dose screen, 48 h (100 = growth as untreated, 0 = no growth, -100 = all killed)
What all share (details): 10 µM unless noted

Assay [1] relates to T-47D breast.
Assay [2] concerns BT-549 breast.
The subject of assay [3] is MDA-MB-435 melanoma.
Assay [4] has as its system SW-620 colon.
The test system of assay [5] is MCF7 breast.
For assay [6], the system named is HCT-116 colon.
Assay [7] deals with HCC-2998 colon.
Assay [8] deals with KM12 colon.

For `CCCn1nc(C(=O)N(C)Cc2ccccc2)c2c1CCC(N1CCc3ccccc31)C2` (configuration not stated), the growth in assay [1] is 108%; in assay [2], 94.8%; in assay [3], 106%; in assay [4], 104%; in assay [5], 85.3%; in assay [6], 77.8%. The growth in assay [7] was 116%; in assay [8], 106%.

With `CCOC(=O)c1[nH]c2c(c1C)-c1[nH]c(=O)c(S(=O)(=O)c3ccccc3)cc1SC2`, the growth was 1.66% [100 µM] (active) in assay [1]; 32.7% [100 µM] in assay [2]; 24.2% [100 µM] in assay [3]; 49.1% [100 µM] in assay [4]; 28.2% [100 µM] in assay [5]; 24.9% [100 µM] in assay [6]. Also, the growth was 75.1% [100 µM] in assay [7] and 28.1% [100 µM] in assay [8].

For `Cc1nn(-c2cc(NC3CCC(O)CC3)c3c(=O)[nH]c(CCC(F)(F)F)cc3c2)c2c1C(=O)CC(C)(C)C2` (configuration not stated), the growth in assay [1] was 62.9%; in assay [2] it was 43.8%; in assay [3] it was 19.3%; in assay [4], 24.1%; in assay [5] it was 26.5%; in assay [6], 38%. Moreover, the growth was 10.9% in assay [7] and 23.4% in assay [8].

As for `CCOC(=O)C1=C(C)C(Cl)=N/C1=C\c1[nH]c(Cl)c(C)c1C(=O)OCC`, the growth is 94.9% in assay [1]; 91.2% in assay [2]; 103% in assay [3]; 106% in assay [4]; 90.3% in assay [5]; 84.5% in assay [6]. In addition, the growth is 130% in assay [7] and 100% in assay [8].

Turning to `CNC(=O)c1cc(Oc2cccc3nc(NC(=O)Nc4cc(C(F)(F)F)ccc4Cl)ccc23)ccn1`, the growth in assay [1] was 78.1%; in assay [2], 85%; in assay [3] it was 74.1%; in assay [4], 112%; in assay [5] it was 85%; in assay [6] it was 60.1%. For the same compound, the growth in assay [7] was 115%; in assay [8] it was 96.7%.

With `Oc1ccc(/C=C/c2ccc(O)cc2)cc1`, the growth in assay [1] was 69%; in assay [2], 18.7%; in assay [3], 52.8%; in assay [4], 65.4%; in assay [5], 33.1%; in assay [6], 47%. Moreover, the growth was 96.4% in assay [7] and 45.5% in assay [8].

Take `O=C1/C=C/[C@@H](O)[C@@H]2C[C@@H](O)C[C@H]2/C=C/CCC[C@@H](O)CCO1`: the growth was 116% in assay [1]; 109% in assay [2]; 87.9% in assay [3]; 106% in assay [4]; 95.1% in assay [5]; 111% in assay [6]. For the same compound, the growth in assay [7] was 100%; in assay [8], 77.1%.

Consider `O=C(Nc1ccc(Cl)cc1)Oc1c(Cl)c(Cl)c(Cl)c(Cl)c1Cl`, for which the growth in assay [1] is 84.3%; in assay [2], 92.6%; in assay [3], 96.5%; in assay [4], 101%; in assay [5], 86%; in assay [6], 89.1%. For the same compound, the growth is 107% in assay [7] and 96.6% in assay [8].

For `COc1ccc(C2=NN(C(C)=O)C(c3cn(-c4ccccc4)nc3-c3ccc(Cl)cc3)C2)cc1` (configuration not stated), the growth in assay [1] was 7.93% (active); in assay [2] it was 48.4%; in assay [3], 34.2%; in assay [4] it was 17.3%; in assay [5], 21.8%; in assay [6], -11.6% (active). Besides, the figures for the growth in assay [7] and in assay [8] were 36.3% and 29.6%, respectively.

Take `O=S(=O)(NCCCNc1nccc(-c2c(-c3cccc(F)c3)nc3occn23)n1)c1ccc(F)cc1`: the growth in assay [1] was 6.92% (active); in assay [2] it was 69.4%; in assay [3] it was 25.6%; in assay [4], 67.7%; in assay [5], 60.1%; in assay [6], 34%. Further, the growth was 77.3% in assay [7] and 40.4% in assay [8].

In the case of `CCN1C(=O)N(CC)C2C1NC(=S)N2/N=C/c1ccc(OC)cc1` (configuration not stated), the growth in assay [1] was 49.8%; in assay [2] it was 59.4%; in assay [3] it was -13.7% (active); in assay [4] it was 25.6%; in assay [5], 22.5%; in assay [6], 24.7%. In addition, the growth in assay [7] is 67.8%; in assay [8], 31.2%.

As to `NC1(CO)COC(c2ccccc2)OC1` (configuration not stated), the growth was 103% in assay [1]; 124% in assay [2]; 117% in assay [3]; 111% in assay [4]; 111% in assay [5]; 115% in assay [6]. Further, the growth is 126% in assay [7] and 107% in assay [8].

As for `Cc1cccc2c1C[C@@]1(C2=O)C(c2ccc(C(C)(C)C)cc2)=NOS1=O` (some centres not stated), the growth was 70.2% in assay [1]; 104% in assay [2]; 109% in assay [3]; 100% in assay [4]; 66.2% in assay [5]; 91.6% in assay [6]. Also, the growth in assay [7] was 109%; in assay [8], 91.9%.

Consider `COC(=O)c1cc(Br)ccc1O`, for which the growth is 119% in assay [1]; 103% in assay [2]; 116% in assay [3]; 114% in assay [4]; 99.2% in assay [5]; 108% in assay [6]. In addition, the growth in assay [7] is 110%; in assay [8], 126%.
